PREPL inh: PREPL enzyme inhibitors, primary screen, biochemical, fluorescence polarization; 320,000 tested, 0.68% active; recombinant PREPL, fluorescence polarization activity-based probe; AID 2751, 2010; inhibition, % at 5.96 µM
Target sequence (Q4J6C6 whole entry, looked up): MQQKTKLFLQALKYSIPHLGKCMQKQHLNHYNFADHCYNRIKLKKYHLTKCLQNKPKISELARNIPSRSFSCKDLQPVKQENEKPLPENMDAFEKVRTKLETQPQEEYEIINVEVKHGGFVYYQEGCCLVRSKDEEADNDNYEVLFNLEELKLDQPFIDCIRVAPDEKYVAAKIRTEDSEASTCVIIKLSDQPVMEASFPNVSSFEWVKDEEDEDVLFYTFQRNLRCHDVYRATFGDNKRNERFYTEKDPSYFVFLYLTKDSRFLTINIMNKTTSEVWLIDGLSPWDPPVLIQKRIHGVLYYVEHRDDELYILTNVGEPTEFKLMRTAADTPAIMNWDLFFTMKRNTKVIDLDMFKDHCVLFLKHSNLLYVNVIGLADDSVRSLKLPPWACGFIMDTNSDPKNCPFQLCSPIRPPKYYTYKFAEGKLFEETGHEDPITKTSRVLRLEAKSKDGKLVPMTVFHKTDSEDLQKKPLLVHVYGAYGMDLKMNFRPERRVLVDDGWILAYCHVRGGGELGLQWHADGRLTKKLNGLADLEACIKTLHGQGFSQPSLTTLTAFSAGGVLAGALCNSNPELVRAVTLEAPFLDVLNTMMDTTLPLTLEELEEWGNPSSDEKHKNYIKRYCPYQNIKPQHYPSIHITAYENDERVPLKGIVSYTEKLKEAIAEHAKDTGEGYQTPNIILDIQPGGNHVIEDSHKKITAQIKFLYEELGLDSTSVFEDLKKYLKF
AI-2 QS mod: Vibrio harveyi AI-2 quorum sensing modulators, primary screen, JMH597 strain, luminescence/OD600 ratio | 300,000 tested, 0.4% active | activity change, % at 7.5 µM | Vibrio harveyi JMH597 AI-2 luminescence/OD600 ratio, 9 h; hits give low values; strain lacks LuxN and CqsS sensors; 0 = neutral-control median | AID 2094, 2009; in the data active = activity change below about -75%, passing the limit was not always enough;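 note: luminescence divided by OD600 gain over 9 h not by final OD600 alone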
CHT PAM: CHT positive allosteric modulators, primary screen, cell-based, membrane potential dye, choline EC20; High affinity choline transporter 1 (Homo sapiens), Q9GZV3; CHT-expressing cells; hits give high values; LV-AA mutant CHT in HEK293 cells; B-score at 10 µM; 310,000 tested, 0.49% active; AID 488977, 2010;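 active = initial fluorescence not abnormally high and integrated response B-score, plate-corrected, over 3 SD above library mean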
CHT inh: inhibitors of human choline transporter CHT; B-score at 10 µM; High affinity choline transporter 1 (Homo sapiens), Q9GZV3; CHT-expressing cells, membrane potential dye, choline response; hits give low values; 310,000 tested, 0.86% active;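 active = B-score over 3 SD under the library average, and starting fluorescence ratio not unusually high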;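 note: choline stimulus applied at its EC90 after an EC20 pre-addition; B-score computed on integrated fluorescence ratio after choline addition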
ALR inh: inhibitors of human ALR sulfhydryl oxidase, primary screen, biochemical, H2O2 detection, HRP-luminol luminescence, single point. FAD-linked sulfhydryl oxidase ALR (Homo sapiens), P55789. purified ALR, DTT oxidation. inhibition, % (concentration not given with the values). 290,000 tested, 3.8% active;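 active = mean replicate inhibition above about 79%, with every replicate also reaching it, limit read from the data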
PREPL confirm: human PREPL enzyme inhibitors, confirmation, biochemical, fluorescence polarization. shares compounds with PREPL inh. 2,000 tested, 67% active. inhibition, % at 5.96 µM. recombinant PREPL, fluorescence polarization activity probe
Numbers stand for hits; – = inactive; · = no result shown. An excerpt weighted towards active compounds, which were near 5% of everything screened. Cut-off read from the data, not from the text of the source, unless noted: active = inhibition above about 43%; inactive = the rest.

SMILES	PREPL inh	AI-2 QS mod	CHT PAM	CHT inh	ALR inh	PREPL confirm
CN(C)Cc1c(O)ccc2occ(C(=O)c3ccccc3)c12	–	–	–	–	–	·
COC(=O)CCC(=O)OC1(C)C(=O)C2=CN(C(CO)CO)C(c3ccc(OC)cc3)=CC2=C(Br)C1=O (stereo unspecified)	58.4	–	–	–	·	–
COc1ccc(C(=O)c2coc3ccc(O)c(CN4CCCCC4)c23)cc1	57	–	–	–	–	59
COc1cccc(N=Nc2c(N)[nH]n3c(=O)c4c(nc23)CCCC4)c1	59	–	–	–	–	57
Cc1ccc(S(=O)(=O)Nc2ccc(C(=O)OCC(=O)N(CCC#N)c3ccccc3)cc2)cc1C	–	–	–	–	–	·
C[C@@H](CN1CCC[C@H]1CN1C(N)=NC[C@@H]1Cc1ccccc1)N1C[C@@H](Cc2ccccc2)N(CCc2ccc(Cl)c(Cl)c2)C1=N	46	·	·	·	–	–
COc1ccc(CN2CCn3nc(C(=O)NC4CC4)cc3C2=O)cc1	–	–	–	–	–	·
CC1CCC(NC(=O)c2ccc(COc3ccccc3)o2)CC1 (stereo unspecified)	–	·	–	–	–	·
COC(C(=O)N1CCC(n2nccc2NC(=O)C2CC2)CC1)c1ccccc1 (stereo unspecified)	–	–	–	–	–	·
COc1ccc(C2CC(C(F)(F)F)n3nc(C(=O)Nc4ccc5c(c4)OCO5)cc3N2)cc1 (stereo unspecified)	49.0	–	–	–	–	–
COc1ccccc1NS(=O)(=O)c1cccc(C(=O)NCC(c2ccco2)N2CCCC2)c1 (stereo unspecified)	–	·	·	·	–	·
CC(Oc1ccccc1)C(=O)N1CCC2(CC1)Oc1ccc(Cl)cc1C(=O)C21CC(c2ccccc2)=NO1 (stereo unspecified)	–	–	–	–	–	·
Cc1nn(C)cc1S(=O)(=O)NC1CCCC1	–	–	–	–	–	·
O=C(C[C@@H]1C/C=C\C[C@@H](Cc2ccc(F)cc2)C(=O)OC[C@@H](Cc2c[nH]c3ccccc23)NC1=O)NCCO	54	·	·	·	–	47
Cc1ccc(-n2cccc2C(=S)N=P(N(C)C)(N(C)C)N(C)C)cc1	44.3	–	–	–	–	–
C=C(C)C1CC=C(C)/C(=N/NC(=O)CNc2ccc(OCC)cc2)C1 (stereo unspecified)	46	–	–	–	–	–
CCc1ccc(CNc2ccc3c(c2)ncn3C(C)(C)C)cc1	48	–	–	–	–	50
Cc1ccc(C(=O)N/C(=C/c2ccco2)C(=O)N2CCOCC2)cc1	–	–	–	–	–	·
CCc1ccc(/C(C)=N/NC(=O)c2ccc(-n3cnnn3)cc2)cc1	–	·	·	·	–	·
Cc1ccc(OCC(=O)Nc2ccc(N3CCN(C(=O)c4ccco4)CC3)cc2)cc1C	52	–	–	–	–	57
CC1CCCCN1Cc1c(O)ccc2c(=O)c(-c3nc4ccccc4s3)c(N)oc12 (stereo unspecified)	51	–	–	–	–	51
N#C/C(=C(/O)CSc1nnc(Cc2cccs2)n1C1CCCCC1)c1nc2ccccc2[nH]1	43	–	–	–	–	–
O=C(Nc1ccccc1)Nc1ccc(Nc2ccccc2)cc1	–	–	–	–	–	·
CN1Cc2sc(NC(=S)NC(=O)c3ccccc3)c(C#N)c2CC1(C)C	58	–	–	–	–	–
Cc1ccc(/C=C2\SC(=S)N(NS(=O)(=O)c3ccc(C)cc3)C2=O)cc1	–	–	–	–	–	·
SMILES	PREPL inh	AI-2 QS mod	CHT PAM	CHT inh	ALR inh	PREPL confirm
Cc1c(CN2CCN(CC(C)C)C(CCO)C2)[nH]c2ccc(Cl)cc12 (stereo unspecified)	46	–	–	–	·	44
CN(C)CCCNc1cc(C(C)(C)C)nc2c(-c3ccccc3)cnn12	67	–	–	–	99	61
CN(CC(=O)Nc1ccccc1Cl)C(=O)c1cccc(S(=O)(=O)N2CCN(Cc3ccccc3)CC2)c1	67	–	–	–	–	70
C[C@@H]1CN([C@@H](C)CO)C(=O)Cc2cc(NC(=O)Nc3ccc4c(c3)OCO4)ccc2O[C@@H]1CN(C)C(=O)NC1CCCCC1	54	·	·	·	·	46
COc1cccc(-c2ccc3ncnc(NCc4cccs4)c3c2)c1	–	·	·	·	–	·
Cc1cc(C)cc(N(CCC#N)C(=O)COC(=O)CNC(=O)c2sc3ccccc3c2Cl)c1	43	–	–	–	–	–
CC(C)c1ccc(CNc2ccc(N3CCOCC3)cc2)cc1	52	–	–	–	99	55
CC1CCC(=O)N(CCOc2ccccc2)CC1 (stereo unspecified)	–	–	–	–	–	·
CC[C@@H](C)[C@@H]1CN([C@@H](C)CN2CCC[C@H]2CN2C(N)=NC[C@H]2CC(C)C)C(=N)N1CCc1ccc(Cl)c(Cl)c1	53	·	·	·	–	–
O=C(COc1cccc(Br)c1)Nc1ccc(N2CCOCC2)cc1N1CCOCC1	46	·	·	·	–	–
O=c1[nH]cc(N=Cc2cc([N+](=O)[O-])ccc2O)c(=O)[nH]1	–	–	–	–	–	·
COc1cc(/C=N\NC(=O)c2ccc(-c3ccccc3)cc2)cc(Br)c1O	43	–	–	–	–	–
O=C(CCCN1C(=O)c2ccccc2C1=O)Nc1cccc(S(=O)(=O)NC2=NCCC2)c1	–	–	–	–	–	·
Cc1ccccc1OCC(=O)Nc1ccc(N2CCOCC2)cc1N1CCOCC1	–	·	·	·	–	·
CCc1noc(C)c1C(=O)Nc1nc(-c2ccccc2)c(C(C)=O)s1	80	·	·	·	–	–
COc1ccc(NC(=S)N(CCCOC(C)C)C2CCN(C(C)=O)CC2)cc1Cl	–	–	–	–	–	·
CCn1cc(S(=O)(=O)Nc2cc(C(=O)OC)ccc2C)cn1	–	–	–	–	–	·
CCOC(=O)C1CCN(Cc2cc(=O)oc3c(C)c(C)ccc23)CC1	44	–	–	–	·	–
CCC[C@@H](CN1CCC[C@H]1CN1C(N)=NC[C@H]1CC(C)C)N1C[C@@H](Cc2ccccc2)N(CCCC2CCCC2)C1=N	49	·	·	·	·	–
CC(C)CC(=O)Nc1ccc(C(=O)CN2C(=O)NC3(CCOc4ccccc43)C2=O)cc1 (stereo unspecified)	–	–	–	–	·	·
O=C(NCc1ccc(F)cc1)c1ccncc1	–	–	–	–	–	·
